Key:
Settings in all cases: concentration: 1 μM, replicates: in singlicate; n = 1
[1] = test system: CLK2
[2] = test system: CLK3
[3] = test system: CLK4
[4] = test system: CSF1R-autoinhibited
[5] = test system: CSF1R
[6] = test system: CSK
[7] = test system: CSNK1A1L
[8] = test system: CSNK1A1
[9] = test system: CSNK1D
[10] = test system: CSNK1E
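Further: KINOMEscan kinase panel screen.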

SMILES | %Inh [1] [%] | %Inh [2] [%] | %Inh [3] [%] | %Inh [4] [%] | %Inh [5] [%] | %Inh [6] [%] | %Inh [7] [%] | %Inh [8] [%] | %Inh [9] [%] | %Inh [10] [%]
CN(c1ccc(F)c(NC(=O)c2cccc(OC(C)(C)C#N)c2Cl)c1)c1ccc2nc(NC(=O)C3CC3)sc2n1 | 0 | 0 | 0 | 17 | 99.8 | 16 | 14 | 9 | 0 | 0
Cc1cccc(Nc2nc(N[C@H]3CCCC[C@H]3N)ncc2C(N)=O)c1.Cl [GSK986310] | 28 | 27 | 24 | 0 | 78 | 12 | 59 | 46 | 50 | 64
Cc1ccc(O)cc1Nc1ccnc2cc(-c3ccc(CN4CCCCC4)o3)ccc12 [GW557777] | 0 | 0 | 0 | 0 | 96.7 | 82 | 44 | 84 | 27 | 34
CN(C)CCNS(=O)(=O)c1ccc(-c2ccnc3[nH]ccc23)cc1 [GSK977620] | 92.3 | 70 | 94.4 | 0 | 27 | 0 | 16 | 29 | 38 | 48
CN(c1ccc2c(c1)nc(NCc1ccccc1)n2C)c1ccnc(Nc2ccc(CS(C)(=O)=O)cc2)n1.Cl [GW811603] | 0 | 43 | 0 | 80 | 100 | 14 | 0 | 36 | 0 | 18
CCn1cnc2c(NCc3ccccc3)ncnc21 [SKF-96418] | 10 | 0 | 14 | 0 | 0 | 0 | 0 | 18 | 20 | 16
Cn1cc(-c2ccc3c(c2)CCN3C(=O)Cc2cc(F)cc(C(F)(F)F)c2)c2c(N)ncnc21 [GSK2635225] | 19 | 100 | 18 | 45 | 95.3 | 0 | 1 | 3 | 22 | 100
COc1cccc(CC(=O)N2CCc3cc(-c4cn(C)c5ncnc(N)c45)ccc32)c1 [GSK2608899] | 0 | 13 | 0 | 0 | 96.9 | 14 | 8 | 0 | 39 | 77
CN1CCN(Cc2ccc(NC(=O)Nc3ccc(N(C)c4ccnc(Nc5ccc(CS(C)(=O)=O)cc5)n4)cc3)cc2)CC1.Cl [GW827654] | 0 | 31 | 0 | 94.7 | 100 | 47 | 0 | 30 | 15 | 30
CCOc1nccc(-c2c(-c3ccc(F)cc3)ncn2C2CCNCC2)n1 [SB-249175] | 0 | 11 | 100 | 31 | 28 | 0 | 45 | 97.4 | 95.3 | 99.4
Cc1cc(-c2c(-c3ccc(F)cc3)ncn2CCCN2CCOCC2)nc(N)n1 [SB-222517] | 30 | 0 | 16 | 17 | 14 | 7 | 0 | 17 | 7 | 1
NCCC(NC(=O)c1cc(Br)c(-c2ccnc3[nH]ccc23)s1)c1ccccc1.O=C(O)C(F)(F)F.O=C(O)C(F)(F)F (stereo not drawn) [GSK1307810] | 37 | 54 | 46 | 43 | 18 | 0 | 71 | 93.9 | 94.1 | 94.1
Cn1cc(-c2ccc3c(c2)CCN3C(=O)Cc2cc(F)cc(F)c2F)c2c(N)ncnc21 [GSK2634140] | 0 | 24 | 16 | 0 | 87 | 0 | 17 | 0 | 13 | 47
Nc1ncc(-c2cn[nH]c2)c2scc(-c3ccc4c(c3)CCN4C(=O)Cc3ccccc3)c12 [GSK2593067] | 0 | 0 | 55 | 51 | 99.9 | 68 | 9 | 0 | 4 | 32
Cc1ccc(NC(=O)c2ccnc(N3CCCCC3)c2)cc1-c1ccc(C(=O)NCC2CC2)cc1 [GW775610] | 0 | 0 | 0 | 5 | 23 | 0 | 20 | 1 | 0 | 0
COc1ccc(C2=C(Nc3cccc(O)c3)C(=O)NC2=O)cc1 [SB-390766] | 84 | 22 | 85 | 0 | 0 | 15 | 7 | 0 | 94 | 20
CC(C)(C)c1ccc(C(=O)Nc2cn3cc(-n4ccnc4)ccc3n2)cc1 | 79 | 16 | 84 | 0 | 46 | 0 | 34 | 60 | 84 | 70

SMILES | %Inh [1] [%] | %Inh [2] [%] | %Inh [3] [%] | %Inh [4] [%] | %Inh [5] [%] | %Inh [6] [%] | %Inh [7] [%] | %Inh [8] [%] | %Inh [9] [%] | %Inh [10] [%]
Cc1nn2c(=O)cc(N3CCO[C@H](C)C3)nc2n1Cc1cccc(Cl)c1Cl [GSK2373693] | 31 | 4 | 59 | 0 | 6 | 56 | 0 | 16 | 69 | 25
O=C(Nc1n[nH]c2nc(-c3ccccc3)ccc12)C1CC1 [SB-708999] | 0 | 1 | 0 | 36 | 0 | 0 | 15 | 0 | 13 | 0
O=C(Nc1n[nH]c2nc(-c3ccccc3O)ccc12)C1CC1 [SB-711880] | 16 | 0 | 11 | 16 | 0 | 0 | 76 | 25 | 0 | 0
Cc1ccc(NC(=O)c2ccc(Cl)c(Cl)c2)cc1-c1ccc(C(=O)Nc2ccncc2)cc1 [GSK1398460] | 0 | 17 | 17 | 7 | 99.9 | 1 | 8 | 0 | 7 | 18
CN(C)c1ncnc2nc[nH]c12 [SKF-31736] | 23 | 0 | 0 | 0 | 6 | 0 | 0 | 0 | 0 | 4
CC(C)c1nc(-c2cccc(NS(=O)(=O)c3c(F)cccc3F)c2)c(-c2ccnc(Nc3ccc(N4CCOCC4)nc3)n2)s1.Cl [GSK1723980] | 0 | 0 | 0 | 0 | 52 | 96.5 | 0 | 95.1 | 0 | 10
CN(c1ccc(NC(=O)N2CCN(CCCN3CCOCC3)CC2)cc1)c1ccnc(Nc2ccc(CS(C)(=O)=O)cc2)n1.Cl [GW830899] | 0 | 0 | 0 | 0 | 66 | 24 | 79 | 25 | 5 | 0
O=C(Nc1c(F)cccc1F)c1cc(C(=O)c2ccccc2F)c[nH]1 [GSK1326180] | 0 | 2 | 0 | 32 | 1 | 0 | 5 | 16 | 0 | 20
COc1cccc2c(-c3ccncc3)c(-c3ccc(F)cc3)nn12 [GW468513] | 0 | 6 | 17 | 24 | 0 | 0 | 50 | 93.6 | 90.7 | 99.8
Cc1ccc(O)cc1Nc1ccnc2ccc(C(C)(C)C)cc12 [GW856805] | 26 | 0 | 3 | 0 | 32 | 53 | 20 | 40 | 13 | 1
CNc1nccc(-c2ccc3c(N)n[nH]c3c2)n1 [GSK2206003] | 84 | 48 | 95.5 | 11 | 6 | 0 | 6 | 0 | 20 | 28
Cc1ccc(NC(=O)c2cccc(N3CCCCC3)c2)cc1-c1ccc(C(=O)NCC2CC2)cc1 [GSK1917008] | 1 | 0 | 32 | 0 | 45 | 0 | 18 | 20 | 27 | 21
COc1cccc(C2=C(Nc3cccc(O)c3)C(=O)NC2=O)c1 [SB-390771] | 61 | 17 | 72 | 45 | 37 | 100 | 10 | 0 | 32 | 29
COc1cccc(NC(=O)NCCNc2ccnc(Nc3ccc(F)cc3)n2)c1 [GSK1379879] | 0 | 0 | 20 | 20 | 11 | 0 | 0 | 0 | 0 | 0
Cn1cc(-c2cnc(N)c3c(-c4ccc5c(c4)CCN5C(=O)Cc4ccccc4)csc23)cn1 [GSK2593074] | 19 | 0 | 0 | 39 | 99.9 | 20 | 0 | 21 | 0 | 1
CN(C)CCOc1ccc(-c2cc(-c3ccc(Cl)c(O)c3)c(-c3ccncc3)[nH]2)cc1.Cl.Cl [SB-684387] | 1 | 5 | 3 | 30 | 5 | 7 | 2 | 23 | 77 | 94.6

Reference: article PMC5540273 (PLoS ONE, 2017)
